In PubChem BioAssay (NCATS):
“And” between values parts separate entries of the source, which are not always exact repeats. Equal values may be shown once. Results filed as inconclusive are left out. The source made the active and inactive calls. Unless noted, calls follow the shape of the dose curve; as a rule, active = well fitted curve in the direction sought with a large enough effect; inconclusive = small, poorly fitted or top-dose-only effect, or another doubt; inactive = no such curve, though single readings can be large; an effect the other way counts as inactive or inconclusive.

Columns and labels:
[1] = qHTS Assay for Identifying Gametocytocidal Compounds (AID 743244); also: potency is read from the fitted curve at half-maximal effect;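 as to max response: % is scaled to controls: 0 for no effect and ±100 for the full control effect; actives lower the fluorescent signal which means gametocytes are killed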; conditions: P. falciparum 3D7 stage III-V gametocytes, alamarBlue, 72 h; max response: hits give low values
Procedure, shortened: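 Using 20,000 stage III–V 3D7 gametocytes per well, compounds were incubated 72 h under 37 °C/5% CO2. Viability was then assessed by 24 h alamarBlue reduction, measured fluorometrically at 525/598 nm.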

[2] = qHTS assay for measurement of the activity of small molecule inhibitors on Zika virus induced Caspase-3 activity in human iPSC derived neural progenitor cells (hNPCs) (AID 1224857); also: nearly all actives have a fitted effect of over 65% in size; also: potency is read from the fitted curve at half-maximal effect
Procedure, shortened: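 After overnight (16–20 h) culture at 350 cells/well, hNPCs get compound, then ZIKV 2 FFU/cell one hour later. Six hours on, Caspase-Glo 3/7 is added and luminescence measured.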

[3] = qHTS assay for measurement of the activity of small molecule inhibitors on Zika virus induced Caspase-3 activity in human astrocytoma cells (AID 1224859);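 also: plate controls were ZIKV-infected untreated cells for no effect and uninfected cells for full effect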
Procedure, shortened: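 Inhibition of Zika-induced caspase-3/7 activity: SNB-19 cells, 1 h compound pretreatment, ZIKV 2 FFU/cell for 6 h at 37 C, Caspase-Glo luminescence read-out.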

[4] = qHTS assay to identify small molecule inhibitors of chordoma cells - UCH-1 (AID 1259355); also: nearly all actives have a fitted effect of over 55% in size; also: potency is read from the fitted curve at half-maximal effect; series mostly up to about 46 µM
Procedure, shortened: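 A 48hr growth-inhibition format: each drug tested at 15 concentrations together with added auranofin, camptothecin, doxorubicin, rubitecan and topotecan, with cell viability quantified as CellTiter-Glo luminescence.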

[5] = qHTS assay to identify small molecule inhibitors of chordoma cells - UCH-2 (AID 1259356); also: potency is read from the fitted curve at half-maximal effect
[6] = P-glycoprotein substrates identified in KB-8-5-11 adenocarcinoma cell line, qHTS therapeutic library screen (AID 1346987); also: nearly all actives have a fitted effect of over 65% in size; also: potency is read from the fitted curve at half-maximal effect
Procedure, shortened: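 Compounds are pinned in dose-response onto KB-8-5-11 cells (500 cells/well, colchicine-free medium) and left 72 h at 37 degree C. CellTiter-Glo luminescence then yields AC50 values.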

[7] = biological target: Hexokinase-4 (Homo sapiens) + Glucokinase regulatory protein (Homo sapiens) (UniProt P35557+Q14397); experiment: qHTS assay for inhibitors of recombinant human GCK-GKRP interaction: HTRF assay (AID 743207);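 also: 0% = DMSO with GCK present and -100% = DMSO wells lacking GCK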
Procedure, shortened: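 Titration screening format: recombinant GST-GCK and FLAG-GKRP at 5 nM, S6P at 2 uM, labelled anti-tag antibodies, 60 min at RT, dual-wavelength HTRF readout.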

[8] = Natriuretic polypeptide receptor (hNpr1) antagonism - Pilot counterscreen GloSensor control cell line (AID 1347045; calls by dose curve; also: series mostly up to about 38 µM; % is scaled to controls: 0 for no effect and ±100 for the full control effect)
Procedure, shortened: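 Control counterscreen: luciferase cGMP-biosensor HEK293 cells (no Npr1) received compound for 30 min at room temperature after GloSensor substrate loading. Luminescence was measured before and 20 min after soluble guanylyl cyclase activation by 50 uM nitroprusside.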

[9] = biological target: Atrial natriuretic peptide receptor 1 (Homo sapiens) (UniProt P16066); experiment: Natriuretic polypeptide receptor (hNpr1) antagonism - Pilot screen (AID 1347049; calls by dose curve;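 also: HEK293 cells with hNpr1 and GloSensor cGMP luciferase stimulated by 0.1 nM hNppA; agonist-evoked cGMP luminescence read 20 min after hNppA addition; series mostly up to about 58 µM; % is scaled to controls: 0 for no effect and ±100 for the full control effect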)
Procedure, shortened: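 Cells expressing receptor plus cGMP biosensor are seeded and incubated overnight at 37C, then loaded with GloSensor reagent (2% final) at room temperature for 2 h. Library compounds go on for 30 min. A pre-read precedes agonist (hNppA, 0.1 nM final) and a 20-min readout.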

[10] = biological target: Atrial natriuretic peptide receptor 2 (Homo sapiens) (UniProt P20594); experiment: Natriuretic polypeptide receptor (hNpr2) antagonism - Pilot subtype selectivity assay (AID 1347050; calls by dose curve; also: % is scaled to controls: 0 for no effect and ±100 for the full control effect)
Procedure, shortened: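 Read-out: GloSensor luminescence (CCD imager), baseline vs post-stimulation. HEK293 cells expressing hNpr2; compounds pre-incubated 30-50 min at ambient temperature; hNppC 1 nM final, 20 min.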

[11] = P-glycoprotein substrates identified in KB-3-1 adenocarcinoma cell line, qHTS therapeutic library screen (AID 1346986); conditions: KB-3-1 parental cells viability, CellTiter-Glo, 72 h; also: nearly all actives have a fitted effect of over 60% in size
Procedure, shortened: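 72 h cell-killing screen, 500 cells/well, CellTiter-Glo luminescence. Paired lines KB-3-1/KB-8-5-11; P-gp dependence checked by tariquidar co-treatment and HEK-293 MDR-19 versus empty-vector cells.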

Chain of Atrial natriuretic peptide receptor 2 (Homo sapiens) (P20594 whole entry, looked up): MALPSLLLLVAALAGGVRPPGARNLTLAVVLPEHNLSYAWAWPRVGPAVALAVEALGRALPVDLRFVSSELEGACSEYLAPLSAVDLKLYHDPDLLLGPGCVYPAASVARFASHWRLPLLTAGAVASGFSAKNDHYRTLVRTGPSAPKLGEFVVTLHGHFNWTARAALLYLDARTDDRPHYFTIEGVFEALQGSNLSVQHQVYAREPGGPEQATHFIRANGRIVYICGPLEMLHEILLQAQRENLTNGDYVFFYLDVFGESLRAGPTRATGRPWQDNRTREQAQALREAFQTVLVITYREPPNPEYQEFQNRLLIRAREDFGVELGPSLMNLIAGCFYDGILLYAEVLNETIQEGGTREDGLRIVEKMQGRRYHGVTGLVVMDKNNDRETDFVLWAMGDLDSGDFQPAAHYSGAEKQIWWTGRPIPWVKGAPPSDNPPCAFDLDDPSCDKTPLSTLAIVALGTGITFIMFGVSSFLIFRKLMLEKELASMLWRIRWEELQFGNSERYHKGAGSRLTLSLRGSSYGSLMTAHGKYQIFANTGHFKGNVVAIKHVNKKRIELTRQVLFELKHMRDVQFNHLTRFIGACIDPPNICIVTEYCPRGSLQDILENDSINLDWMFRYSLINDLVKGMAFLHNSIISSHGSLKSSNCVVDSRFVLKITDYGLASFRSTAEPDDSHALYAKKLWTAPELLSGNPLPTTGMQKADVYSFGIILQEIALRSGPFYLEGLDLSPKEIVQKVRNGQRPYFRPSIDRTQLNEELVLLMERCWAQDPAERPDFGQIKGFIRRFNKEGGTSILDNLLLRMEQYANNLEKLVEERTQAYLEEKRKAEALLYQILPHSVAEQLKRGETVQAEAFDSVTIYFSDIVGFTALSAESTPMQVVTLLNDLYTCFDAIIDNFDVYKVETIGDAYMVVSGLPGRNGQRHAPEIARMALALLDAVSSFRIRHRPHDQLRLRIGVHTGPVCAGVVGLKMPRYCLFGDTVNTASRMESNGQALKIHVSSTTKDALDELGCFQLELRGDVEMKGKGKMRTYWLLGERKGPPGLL
Chain of Atrial natriuretic peptide receptor 1 (Homo sapiens) (P16066 whole entry, looked up): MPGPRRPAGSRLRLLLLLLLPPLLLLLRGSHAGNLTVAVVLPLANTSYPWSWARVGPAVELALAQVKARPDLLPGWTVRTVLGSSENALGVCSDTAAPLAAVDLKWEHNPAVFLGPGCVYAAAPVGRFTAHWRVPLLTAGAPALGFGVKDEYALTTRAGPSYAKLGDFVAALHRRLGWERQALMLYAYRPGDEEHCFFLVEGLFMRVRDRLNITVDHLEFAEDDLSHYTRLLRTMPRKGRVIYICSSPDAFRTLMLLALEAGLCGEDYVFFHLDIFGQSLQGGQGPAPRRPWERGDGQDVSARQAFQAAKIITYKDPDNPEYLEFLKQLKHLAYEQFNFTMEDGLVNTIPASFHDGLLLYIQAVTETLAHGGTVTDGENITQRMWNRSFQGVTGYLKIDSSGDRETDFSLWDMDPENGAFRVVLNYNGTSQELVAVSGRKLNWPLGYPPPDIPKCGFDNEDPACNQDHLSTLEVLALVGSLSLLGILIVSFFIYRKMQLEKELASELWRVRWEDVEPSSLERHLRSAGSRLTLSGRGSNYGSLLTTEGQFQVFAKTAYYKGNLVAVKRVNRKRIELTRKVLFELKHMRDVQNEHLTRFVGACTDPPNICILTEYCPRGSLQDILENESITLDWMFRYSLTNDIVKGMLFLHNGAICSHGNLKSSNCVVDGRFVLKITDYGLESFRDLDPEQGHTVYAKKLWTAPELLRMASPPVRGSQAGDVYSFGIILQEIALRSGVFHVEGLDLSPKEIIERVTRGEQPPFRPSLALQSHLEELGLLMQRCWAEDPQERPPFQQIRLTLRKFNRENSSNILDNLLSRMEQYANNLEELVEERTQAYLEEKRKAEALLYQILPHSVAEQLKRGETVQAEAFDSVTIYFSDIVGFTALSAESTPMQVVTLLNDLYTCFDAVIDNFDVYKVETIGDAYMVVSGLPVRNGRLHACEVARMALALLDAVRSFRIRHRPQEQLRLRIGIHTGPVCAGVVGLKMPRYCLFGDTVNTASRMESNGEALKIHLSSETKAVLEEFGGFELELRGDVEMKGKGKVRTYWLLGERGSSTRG
Chain of Hexokinase-4 (Homo sapiens) + Glucokinase regulatory protein (Homo sapiens) (P35557 whole entry, looked up): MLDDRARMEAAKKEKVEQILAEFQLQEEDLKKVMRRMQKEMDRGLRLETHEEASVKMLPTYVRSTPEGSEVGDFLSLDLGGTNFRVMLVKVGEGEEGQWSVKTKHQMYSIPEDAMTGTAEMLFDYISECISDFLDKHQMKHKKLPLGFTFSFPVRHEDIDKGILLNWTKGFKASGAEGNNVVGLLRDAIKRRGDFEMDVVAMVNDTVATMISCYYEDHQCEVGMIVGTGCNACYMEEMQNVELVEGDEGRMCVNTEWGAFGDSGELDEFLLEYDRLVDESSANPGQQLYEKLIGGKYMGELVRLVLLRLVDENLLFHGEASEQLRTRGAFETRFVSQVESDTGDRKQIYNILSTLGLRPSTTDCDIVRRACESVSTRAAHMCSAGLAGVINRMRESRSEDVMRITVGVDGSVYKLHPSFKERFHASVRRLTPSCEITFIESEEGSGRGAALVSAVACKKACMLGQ
Chain of Hexokinase-4 (Homo sapiens) + Glucokinase regulatory protein (Homo sapiens) (Q14397 whole entry, looked up): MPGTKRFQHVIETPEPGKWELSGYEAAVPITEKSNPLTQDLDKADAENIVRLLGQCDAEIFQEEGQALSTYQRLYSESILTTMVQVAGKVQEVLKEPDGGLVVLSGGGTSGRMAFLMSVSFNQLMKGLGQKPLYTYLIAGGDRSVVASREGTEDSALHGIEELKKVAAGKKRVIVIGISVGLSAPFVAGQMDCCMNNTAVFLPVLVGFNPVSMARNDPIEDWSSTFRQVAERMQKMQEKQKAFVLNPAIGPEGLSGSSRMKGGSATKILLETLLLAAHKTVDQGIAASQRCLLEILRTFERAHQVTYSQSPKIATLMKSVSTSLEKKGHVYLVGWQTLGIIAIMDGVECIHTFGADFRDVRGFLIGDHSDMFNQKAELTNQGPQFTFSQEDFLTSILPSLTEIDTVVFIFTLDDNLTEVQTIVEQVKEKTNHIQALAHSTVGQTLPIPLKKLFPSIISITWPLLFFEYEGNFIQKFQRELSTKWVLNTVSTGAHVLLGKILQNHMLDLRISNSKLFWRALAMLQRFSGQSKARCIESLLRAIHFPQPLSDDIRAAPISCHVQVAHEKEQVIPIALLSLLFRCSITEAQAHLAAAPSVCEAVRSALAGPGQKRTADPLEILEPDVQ

O=C1OC2(c3ccccc31)c1cc(Br)c(O)c(Br)c1Oc1c2cc(Br)c(O)c1Br
inactive: max response [1] -3.43% | Potency [2] | outcome [3] | Potency [4] | Potency [5] | Potency [6]

CCCN(CCc1cccs1)[C@H]1CCc2c(O)cccc2C1
inactive: Potency [2] | outcome [3] | Potency [4]

Clc1cccc(C(c2ccc3nc[nH]c3c2)n2ccnc2)c1 (configuration not stated)
inactive: Potency [2] | outcome [3] | Potency [4] | Potency [5]

CCCCCN=C(N)N/N=C/c1c[nH]c2ccc(OC)cc12
inactive: Potency [2] | outcome [3] | Potency [4] | Potency [5] | Potency [6]

C=C[C@H]1CN2CC[C@H]1C[C@H]2[C@H](O)c1ccnc2ccc(OC)cc12
inactive: Potency [2] | outcome [3] | Potency [4] | Potency [5] | Potency [6]

CCC1Nc2cc(Cl)c(S(N)(=O)=O)cc2S(=O)(=O)N1 (configuration not stated)
inactive: max response [1] 7.47% | Potency [2] | outcome [3] | Potency [4] | Potency [5] | Potency [6]

CCN(CC)CCNc1ccc(CO)c2sc3ccccc3c(=O)c12
active: Potency [5] 25.9 µM
inactive: Potency [2] | outcome [3] | Potency [4]

CC(C)NCC(O)c1ccc2ccccc2c1 (configuration not stated)
inactive: Potency [2] | outcome [3] | Potency [4] | Potency [5] | Potency [6]

C[N+]12CCC(CC1)C(OC(=O)C(O)(c1ccccc1)c1ccccc1)C2 (configuration not stated)
inactive: max response [1] -5.86% | Potency [2] | outcome [3] | Potency [4] | Potency [5] | Potency [6]

CCCCCCCCCCCCCC[N+](C)(C)Cc1ccccc1
inactive: Potency [2] | outcome [3] | Potency [4] | Potency [5] | Potency [6]
active: Potency [1] 8.91 µM

CCCc1ncc(C[n+]2ccccc2C)c(N)n1
inactive: max response [1] 8.25% | Potency [2] | outcome [3] | Potency [4] | Potency [5] | Potency [6]

CN=C(N)NCCC[C@H](N)C(=O)O
inactive: outcome [7] | max response [1] -7.79% and 5.96% and -18.7% | Potency [2] | outcome [3] | Potency [4] | Potency [5] | Potency [6] | outcome [8] | outcome [9] | outcome [10]

CN1CCN(c2c(F)cc3c(=O)c(C(=O)O)cn4c3c2SCC4)CC1
inactive: max response [1] 9.27% | Potency [2] | outcome [3] | Potency [4] | Potency [5] | Potency [6]

CN(CCCN1c2ccccc2CCc2ccccc21)CC(=O)c1ccc(Cl)cc1
inactive: Potency [2] | outcome [3] | Potency [4] | Potency [5]

CCCCN=C(N)N=C(N)N
inactive: max response [1] 0.948% | Potency [2] | outcome [3] | Potency [4] | Potency [5] | outcome [11] | outcome [6]

CCOC(=O)c1ccc(N)cc1
inactive: max response [1] 11.9% | Potency [2] | outcome [3] | Potency [4] | Potency [5] | Potency [6]

C[C@@H](O)[C@H]1C(=O)N2C(C(=O)O)=C([C@H]3CCCO3)S[C@H]12
inactive: max response [1] -9.42% | Potency [2] | outcome [3] | Potency [4] | Potency [5] | Potency [6]

CCN(CC)CCNC(=O)COc1ccc(OC)cc1
inactive: Potency [2] | outcome [3] | Potency [4] | Potency [5] | Potency [6]

CC(C)(C)NC[C@H](O)COc1nsnc1N1CCOCC1
inactive: outcome [7] | max response [1] -3.64% | Potency [2] | outcome [3] | Potency [4] | Potency [5] | Potency [6] | outcome [8] | outcome [9] | outcome [10]

CC(C)(Cc1c[nH]c2ccccc12)NCC(O)COc1ccccc1C#N (configuration not stated)
inactive: Potency [2] | outcome [3] | Potency [4] | Potency [5] | Potency [6]

CC(=O)NC(=O)c1ccccc1O
inactive: max response [1] -9.03% | Potency [2] | outcome [3] | Potency [4] | Potency [5] | Potency [6]

CCC(Cc1c(I)cc(I)c(N)c1I)C(=O)O (configuration not stated)
inactive: max response [1] 3.24% | Potency [2] | outcome [3] | Potency [4] | Potency [5] | Potency [6]

O=C(O)Cc1csc(-c2ccc(Cl)cc2)n1
inactive: max response [1] -4.61% | Potency [2] | outcome [3] | Potency [4] | Potency [5] | Potency [6]

CCNC(=O)NCc1cccc(Cl)c1
inactive: max response [1] 8.55% | Potency [2] | outcome [3] | Potency [4] | Potency [5] | Potency [6]

Cc1ncc(CO)c(C=O)c1O
inactive: max response [1] -3.85% | Potency [2] | outcome [3] | Potency [4] | Potency [5] | Potency [6]

Cc1ccc(O)c([C@H](CCN(C(C)C)C(C)C)c2ccccc2)c1
inactive: Potency [2] | outcome [3] | Potency [4] | Potency [5]

O=[N+]([O-])c1ccc(/C=N\O)o1
inactive: Potency [2] | outcome [3] | Potency [4] | Potency [5]

Cc1ccc2c(Br)cc(Br)c(O)c2n1
inactive: Potency [2] | outcome [3] | Potency [4]

NC(N)=NN=C(/C=C/c1ccc([N+](=O)[O-])o1)/C=C/c1ccc([N+](=O)[O-])o1
active: Potency [2] 31.6 µM | Potency [4] 10 µM | Potency [5] 16.4 µM | Potency [6] 4.61 µM
inactive: outcome [3]

Cc1cc(NS(=O)(=O)c2ccc(N)cc2)nc(C)n1
inactive: max response [1] 18.7% | Potency [2] | outcome [3] | Potency [4] | Potency [5] | Potency [6]
